S2 tox = Viability Counterscreen for Primary qHTS for Inhibitors of ATXN expression. S2 cells (HEK-293 line with an ATXN2-luciferase reporter) viability, CellTiter-Fluor protease fluorescence, 24 h. Potency, µM (top dose mostly 56.7 µM), most hits filed as cytotoxic. 0.49% of 400,000 active. AID 651635, 2014; note: nearly all actives have a fitted effect of over 40% in size
HepG2 viability = qHTS for Inhibitors of TGF-b: Cytotox Counterscreen | HepG2 CAGA-GFP viability, ATP luminescence, 18 h | Potency, µM (series often up to 46.1 µM), for the others: at the top dose activity change, negative = cytotoxicity, actives largely listed as cytotoxic | 0.76% of 410,000 active | AID 588856, 2011
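CellTiter-Glo luminescence gave cytotoxicity after 18 hours at 37 degrees C. The cells were HepG2 CAGA-GFP in 1% FBS DMEM, stimulated with 500 pg/mL TGF-beta after compound addition. %Activity was normalised to no-cell wells (complete cell-killing) and DMSO (no toxicity), and curves were fitted and classified.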
HT1080-NT tox = qHTS for induction of synthetic lethality in tumor cells producing 2HG: qHTS for the HT-1080-NT fibrosarcoma cell line | HT-1080-NT fibrosarcoma viability, CellTiter-Glo ATP luminescence, 48 h | 1.6% of 360,000 active | Potency, µM (series often up to 46.1 µM), without a hit: at the highest dose activity, negative = less viability, usual class: cytotoxic;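 note: NT is the 2HG producing partner of a matched IDH1 knockdown line; 0% = DMSO-treated cells and -100% = media-only wells without cells; nearly all actives have a fitted effect of over 55% in size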
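Viability by CellTiter-Glo luminescence after 48 h compound exposure at 37C of HT-1080-NT cells (750/well, RPMI, 5% FBS). % activity scaled between DMSO wells and medium-only wells, then curve-fitted and categorized by curve class.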
HT1080 IDH1KD tx = qHTS for induction of synthetic lethality in tumor cells producing 2HG: qHTS for the HT-1080-IDH1KD cell line | HT-1080 IDH1 knockdown viability, ATP luminescence, 48 h | Potency, µM (doses to about 46.1 µM), inactives show top-dose activity, negative = toxicity, hits mostly cytotoxic | 2% of 360,000 active;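 note: 0% = DMSO wells and -100% = cell-free medium wells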
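In this qHTS, HT-1080 cells depleted of IDH1 are exposed for 48 h at 37 °C to compound titrations. Toxicity is scored from CellTiter-Glo luminescence, with DMSO as full viability and medium alone as none.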
TGFb inhibitor = qHTS for Inhibitors of TGF-b; HepG2 CAGA-GFP TGF-b/SMAD3 reporter, GFP fluorescence, 18 h; TGF-beta stimulated, 500 pg/mL final; Potency, µM (titrated, usually from 46.1 µM), inactives show at the highest dose activity, negative = inhibition, hits mostly inhibitors; 1.2% of 410,000 active; AID 588855, 2011; note: % is set by controls: 0 for no effect and ±100 for the full control effect; nearly all actives have a fitted effect of over 65% in size
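Smad-responsive CAGA-GFP expression was quantified in HEPG2 cells exposed to compounds and 500 pg/mL final TGF-beta for 18 h at 37 degrees C; unstimulated wells defined full inhibition.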
ATXN2 expr inh = Primary qHTS for Inhibitors of ATXN expression; Potency, µM (top dose mostly 57 µM), for inactives: top-dose activity change, negative = inhibition, actives largely listed as inhibitors; 0.72% of 360,000 active; AID 1745845, 2022; HEK-293 ATXN2-luciferase reporter, luminescence, 24 h; note: % is set by controls: 0 for no effect and ±100 for the full control effect; nearly all actives have a fitted effect of over 55% in size
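qHTS (up to 57 uM final) was run with 24 h compound exposure of reporter cells at 37 °C. Each well was multiplexed: SteadyGlo luminescence measured ATXN2-luciferase expression after a fluorogenic Gly-Phe-AFC viability readout (25 uM final).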
* marks the source's active call; other numbers are inactive results; i = inactive; u = inconclusive; x = no result given; ! = not active in a repeat; [ ] = remark or other dose. Hits are enriched below; roughly 3.8% of the tested compounds scored in any of these assays. Calls come from the whole dose curve; as a rule, active = well fitted curve in the direction sought with a large enough effect; inconclusive = small, poorly fitted or top-dose-only effect, or another doubt; inactive = no such curve, though single readings can be large; an effect the other way counts as inactive or inconclusive. Potency is the fitted concentration of half-maximal effect.

SMILES | S2 tox | HepG2 viability | HT1080-NT tox | HT1080 IDH1KD tx | TGFb inhibitor | ATXN2 expr inh
CCOc1ccccc1CNC(=O)C1CCCN(c2nnc(C)c3c(C)n(-c4ccccc4)nc23)C1 (stereo not drawn) | 7.9µM* | 0% | 21µM* | 18µM* | u | u
COc1ccc(CN2CCN(Cc3c[nH]c4ccccc34)CC2)cc1OC | i | -38% | 0% | -14% | -13% | x
COc1ccc(C)cc1NC(=O)C1CCCN1C(=O)OCc1ccccc1 (stereo not drawn) | i | 3% | 3% | -1% | 8% | -6%
COc1cc(CCC(=O)Nc2nnc(C)s2)cc(OC)c1OC | u | 5% | 6.5µM* | 7.3µM* | 0% | -3%
COC(=O)[C@@H]1CCCN1Cc1ccc2c(c1)CN(Cc1cccc(Cl)c1)CCO2 | i | x | x | x | x | x
COc1ccc(OC)c(NC(=O)Cc2csc(NC(=O)Nc3ccccc3OC)n2)c1 | i | -36% | -4% | -13% | -24% | u
Cc1cc([N+](=O)[O-])nn1Cc1ccc(C(=O)N/N=C/c2ccc(O)cc2O)cc1 | u | -14% | u | 2.1µM* | u | u
CC[N+]1(CC)CCC(=C(c2ccccc2)c2ccccc2)C1C (stereo not drawn) | i | x | x | x | x | 0%
Nc1c(C(=O)NCC2CCCO2)sc2nc3c(c(-c4ccco4)c12)CC/C3=C\c1ccco1 (stereo not drawn) | i | 6% | -2% | 0% | 18µM* | 4%
CSc1nn(Cc2ccc(Cl)cc2)c(N(C(C)=O)C(C)=O)c1S(=O)(=O)c1ccccc1 | x | -51% | x | x | u | u
Cc1ccccc1Nc1nc(NCc2ccco2)c2ccccc2n1 | u | -37% | u | 15µM* | u | u
COc1cccc(/C=C2/SC(=S)N(CCCC(=O)Nc3ccc(O)cc3)C2=O)c1 | u | -72% | u | u | u | 16µM*
O=C1NC(=O)C(=Cc2ccc3nccc(-c4ccncc4)c3c2)S1 | x | x | x | x | x | 6.9µM*
O=Cc1cc2ccccc2cc1O | x | -2% | x | x | -28% | x
Cc1ccc(C(=O)/C=C/C(=O)c2ccc(C)cc2)cc1 | u | -23% | -20% | 12µM* | -1% | u
NC1=NC[C@H](c2ccccc2)N1CCc1cc(C(F)(F)F)cc(C(F)(F)F)c1 | x | -110% | u | u | 11µM* | u
O=C(/C=C/c1ccco1)NC(=S)Nc1cccc([N+](=O)[O-])c1 | i | 5% | 21µM* | 13µM* | -3% | -31%
O=C1NC(=O)C(=Cc2ccc3nccnc3c2)S1 | x | x | x | x | x | 5%[25.6 µM]
CC(=O)N[C@@H](CCC(=O)O)C(=O)O | i | x | x | x | x | 4%
Cc1ccc(C2c3c(-c4ccccc4O)n[nH]c3C(=O)N2CCc2ccccc2)cc1 (stereo not drawn) | x | -95% | x | x | 11µM* | x
N#Cc1ncc(Cl)c2ccccc12 | i | 16µM* | 15% | -1% | -16% | x
CN(Cc1ccccc1)C(=O)c1ccc([N+](=O)[O-])o1 | i | 20µM* | -10% | 1% | u | x
COc1ccccc1-c1ccc2c(c1)C(C)(Cc1cc(Cl)ccc1C(F)(F)F)C(=O)N2 (stereo not drawn) | i | -102% | u | u | 18µM* | u
Cc1c(Cl)cccc1NC(=O)CN1C(=O)COc2ccc(S(=O)(=O)N3CCCCCC3)cc21 | x | 1% | x | x | 3% | x
CC(=O)c1ccc(C2CC34CN(Cc5cccc(Cl)c5)S(=O)(=O)C3CC2O4)cc1 (stereo not drawn) | x | 2% | x | x | 0% | x
SMILES | S2 tox | HepG2 viability | HT1080-NT tox | HT1080 IDH1KD tx | TGFb inhibitor | ATXN2 expr inh
CC[C@]12c3[nH]c4cc(CCC(=O)N(C)C)ccc4c3CCN1C(=O)[C@@H](CC(=O)NC/C=C(\C)CCC=C(C)C)C[C@@H]2C(=O)N1CCN(C(=O)C2CC2)CC1 | u | -17% | 0% | -16% | u | -22%
O=C(Nc1ccc(OC(F)F)cc1)Nc1cccc(C(F)(F)F)c1 | u | 8.9µM* | u | u | u | u
CC(I)CCC(C)[n+]1cccc(I)c1 (stereo not drawn) | x | 7% | x | x | -2% | x
CC(=O)Nc1ccc(-c2ccnc3c2CC(C)(C(=O)Nc2ccc(Cl)c(C(F)(F)F)c2)O3)cc1 (stereo not drawn) | 13µM* | -59% | u | 16µM* | u | 20µM*
CCS(=O)(=O)c1ncc(Cl)c(C(=O)Nc2c(C(=O)c3ccc(C)cc3)oc3ccccc23)n1 | i | -11% | x | x | -21% | 12%
O=C(NCc1nnc2n1CCN(C(=O)/C=C/c1ccccc1)CC2)c1cccc(F)c1 | i | x | x | x | x | x
COC(=O)[C@@]1(Cc2ccccc2)[C@@H]2C(=CC(=O)[C@H]2CC(=O)C(=O)N(C)C)CN1C(=O)c1ccccc1 | 20µM* | -51% | 16µM* | 21µM* | u | 28µM*
Cc1ccn2c(Nc3ccccc3C)c(-c3ccccn3)nc2c1 | x | 16µM*! | 15µM* | 9.2µM* | 13µM* | 4µM*
CC1(Cc2cc(Cl)ccc2C(F)(F)F)C(=O)Nc2ccc(-c3ccc(F)c(Cl)c3)cc21 (stereo not drawn) | x | -115% | u | -9% | u | 0%
COc1ccc(NC(=O)C(=O)NCC(c2ccco2)N2CCc3ccccc32)cc1 (stereo not drawn) | i | 0% | 2% | u | -18% | -12%
CCCN(CCC)CCNC(=O)C1CCN(Cc2nc(-c3ccc(Cl)cc3)oc2C)CC1 | 16µM* | -28% | -18% | -22% | 7% | u
O=C1CC(=O)OC(c2ccc([N+](=O)[O-])cc2)O1 | u | -57% | 16µM* | 4.6µM* | u | x
O=C(c1cc2c(Cl)nc3ccccc3c2s1)N1CCCCC1 | i | -13% | x | x | u | 26%
Fc1ccc(-n2cc(CNCCc3cccnc3)c(-c3ccccc3Cl)n2)cc1 | u | -20% | 21µM* | u | u | -24%
COc1cccc(Nc2nc3cc(C)ccc3nc2NS(=O)(=O)c2ccc(Cl)cc2)c1 | u | -36% | x | x | 7.9µM* | -2%
CCc1nnc(NC(=O)CCc2ccc(C)o2)s1 | i | -16% | -3% | u | 14% | 4%
O=C(Nc1ccccc1)c1cc([N+](=O)[O-])ccc1Cl | i | -23% | -6% | -20% | 3% | 1%
CCOc1ccc(/C=N/NC(=O)c2ccccc2NC(=O)c2ccc(OC)cc2)cc1 | i | -51% | -22% | -17% | 4% | 5%
CC(=O)OCC(NC(=O)C(CCCCNC(=O)OCc1ccccc1)NC(=O)OC(C)(C)C)C1OC(n2ccc(=O)[nH]c2=O)C(OC(C)=O)C1OC(C)=O (stereo not drawn) | x | 1% | x | x | -3% | x
O=C1/C(=C/c2ccc(N3CCOCC3)o2)SC(=Nc2ccccc2)N1CCc1c[nH]c2ccccc12 | u | 13µM* | 7.3µM* | 4.1µM* | -1% | 18µM*
Cc1ccccc1-c1nc(-c2cccnc2)no1 | i | -15% | 0% | -16% | 0% | 87%

Source: PubChem BioAssay (National Center for Advancing Translational Sciences (NCATS))
